Data: PubChem BioAssay (NCATS)
Results filed as inconclusive are left out. Where a call stands in place of a potency, no number is given. Active and inactive are the calls of the source. Calls follow the shape of the dose curve; as a rule, active = well fitted curve in the direction sought with a large enough effect; inconclusive = small, poorly fitted or top-dose-only effect, or another doubt; inactive = no such curve, though single readings can be large; an effect the other way counts as inactive or inconclusive.

Tests used:
[1] = Quantitative High-Throughput drug screen in 47 multiple myeloma cell lines against the NCATS MIPE library collection: Delta47_JCRB cell viability assay (AID 1918925; also: nearly all actives have a fitted effect of over 45% in size)
Summary of the method: (§1)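 Viability readout: CellTiter-Glo luminescence following 5 min room-temperature incubation with reagent. Prior exposure: 48 h, 37C, humidified 5% CO2, 500 cells per well.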

[2] = Quantitative High-Throughput drug screen in 47 multiple myeloma cell lines against the NCATS MIPE library collection: AMO1_DSMZ cell viability assay (AID 1918927; also: nearly all actives have a fitted effect of over 30% in size)
Summary of the method: as §1

[3] = Quantitative High-Throughput drug screen in 47 multiple myeloma cell lines against the NCATS MIPE library collection: ARP1_JJKsccF8 cell viability assay (AID 1918928; also: nearly all actives have a fitted effect of over 40% in size)
Summary of the method: (§2)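 ATP readout (CellTiter-Glo), 48 h drug incubation, 37 °C/5% CO2, 500 cells per well; normalisation to DMSO (100%) and media-only (0%) controls.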

[4] = Quantitative High-Throughput drug screen in 47 multiple myeloma cell lines against the NCATS MIPE library collection: ARD_JJKsccE7 cell viability assay (AID 1918929)
Summary of the method: as §1

[5] = Quantitative High-Throughput drug screen in 47 multiple myeloma cell lines against the NCATS MIPE library collection: Karpas620_DSMZ cell viability assay (AID 1918959); also: nearly all actives have a fitted effect of over 30% in size
Summary of the method: as §1

[6] = Quantitative High-Throughput drug screen in 47 multiple myeloma cell lines against the NCATS MIPE library collection: KMM1_JCRB cell viability assay (AID 1918960); also: nearly all actives have a fitted effect of over 30% in size
Summary of the method: as §2

[7] = Quantitative High-Throughput drug screen in 47 multiple myeloma cell lines against the NCATS MIPE library collection: Karpas417_ECACC cell viability assay (AID 1918961); conditions: Karpas417 myeloma viability, CellTiter-Glo ATP luminescence, 48 h; viability (% of DMSO): at 45.8 µM (top of the series)
Summary of the method: (§3)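 Approved and investigational drugs from MIPE 4.0 were added by pin tool to 500 cells per well. After 48 hours at 37C, ATP-based CellTiter-Glo luminescence indicated remaining viability.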

[8] = Quantitative High-Throughput drug screen in 47 multiple myeloma cell lines against the NCATS MIPE library collection: KHM11_PLB cell viability assay (AID 1918962); also: nearly all actives have a fitted effect of over 35% in size
Summary of the method: as §1

[9] = Quantitative High-Throughput drug screen in 47 multiple myeloma cell lines against the NCATS MIPE library collection: JIM3_ECACC cell viability assay (AID 1918963; also: nearly all actives have a fitted effect of over 35% in size)
Summary of the method: as §1

[10] = Quantitative High-Throughput drug screen in 47 multiple myeloma cell lines against the NCATS MIPE library collection: JJN3_DSMZ cell viability assay (AID 1918966; also: nearly all actives have a fitted effect of over 50% in size)
Summary of the method: as §1

[11] = Quantitative High-Throughput drug screen in 47 multiple myeloma cell lines against the NCATS MIPE library collection: H1112_PLB cell viability assay (AID 1918967; also: nearly all actives have a fitted effect of over 30% in size)
Summary of the method: as §1

[12] = Quantitative High-Throughput drug screen in 47 multiple myeloma cell lines against the NCATS MIPE library collection: Karpas25_ECACC cell viability assay (AID 1918968; also: nearly all actives have a fitted effect of over 35% in size)
Summary of the method: as §1

[13] = Quantitative High-Throughput drug screen in 47 multiple myeloma cell lines against the NCATS MIPE library collection: KMS27_JCRB cell viability assay (AID 1918970); also: nearly all actives have a fitted effect of over 30% in size
Summary of the method: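 KMS27_JCRB myeloma cells, 500 per well, exposed 48 h at 37 C, 5% CO2 to MIPE 4.0 compounds. Viability from ATP by CellTiter-Glo luminescence, normalized to DMSO (100%) and medium-only (0%) wells.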

[14] = Quantitative High-Throughput drug screen in 47 multiple myeloma cell lines against the NCATS MIPE library collection: FR4_PLB cell viability assay (AID 1918924; also: nearly all actives have a fitted effect of over 35% in size)
Summary of the method: as §1

[15] = Quantitative High-Throughput drug screen in 47 multiple myeloma cell lines against the NCATS MIPE library collection: JIM1_ECACC cell viability assay (AID 1918964)
Summary of the method: as §1

[16] = Quantitative High-Throughput drug screen in 47 multiple myeloma cell lines against the NCATS MIPE library collection: INA6_PLB cell viability assay (AID 1918965; also: nearly all actives have a fitted effect of over 55% in size)
Summary of the method: as §3

[17] = Quantitative High-Throughput drug screen in 47 multiple myeloma cell lines against the NCATS MIPE library collection: KMS12BM_JCRB cell viability assay (AID 1918971); also: nearly all actives have a fitted effect of over 35% in size
Summary of the method: as §1

[18] = Quantitative High-Throughput drug screen in 47 multiple myeloma cell lines against the NCATS MIPE library collection: EJM_DSMZ cell viability assay (AID 1918926; also: nearly all actives have a fitted effect of over 30% in size)
Summary of the method: as §1
Potency is read from the fitted curve at half-maximal effect.

CC(C)N[C@@H]1CCn2c(=O)[nH]c3cccc(c32)[C@@H]1O
Potency [1]: 14800 nM (active)
Potency [2]: 5900 nM (active)
Potency [3]: 11800 nM (active)
Potency [4]: 6620 nM (active)
Potency [5]: 5260 nM (active)
Potency [6]: 743 nM (active)
Potency [7]: 1050 nM (active)
Potency [8]: 13200 nM (active)
Potency [9]: 9350 nM (active)
Potency [10]: 9350 nM (active)
Potency [11]: 7430 nM (active)
Potency [12]: 187 nM (active)
Potency [13]: 833 nM (active)

C[C@@H]1CC[C@@]2(OC1)O[C@H]1C[C@H]3[C@@H]4CC=C5C[C@@H](O[C@@H]6O[C@H](CO)[C@@H](O[C@@H]7O[C@@H](C)[C@H](O)[C@@H](O)[C@@H]7O)[C@H](O)[C@@H]6O[C@@H]6O[C@@H](C)[C@H](O)[C@@H](O)[C@@H]6O)CC[C@]5(C)[C@@H]4CC[C@]3(C)[C@@H]1[C@H]2C
Potency [14]: 2350 nM (active)
Potency [2]: 2640 nM (active)
Potency [3]: 3320 nM (active)
Potency [4]: 2350 nM (active)
Potency [5]: 2960 nM (active)
Potency [6]: 2640 nM (active)
Potency [7]: 1050 nM (active)
Potency [8]: 2960 nM (active)
Potency [9]: 3720 nM (active)
Potency [15]: 2350 nM (active)
Potency [16]: 5260 nM (active)
Potency [10]: 2350 nM (active)
Potency [11]: 4690 nM (active)
Potency [13]: 935 nM (active)

CC(O)=C(C#N)C(=O)Nc1cc(Br)ccc1Br
Potency [1]: inactive
Potency [5]: 5260 nM (active)
Potency [6]: inactive
Potency [9]: inactive
Potency [11]: 935 nM (active)
Potency [17]: 20900 nM (active)

COc1ccc2c(c1)CN(C)CC2c1ccc(Cl)c(Cl)c1 (centres undefined)
Potency [2]: 23500 nM (active)
Potency [3]: 20900 nM (active)
Potency [5]: 16600 nM (active)
Potency [6]: 14800 nM (active)
Potency [7]: 14800 nM (active)
Potency [15]: 7430 nM (active)
Potency [16]: 23500 nM (active)
Potency [13]: 16600 nM (active)

CC(C)(O)C=CC(=O)[C@](C)(O)[C@H]1[C@H](O)C[C@]2(C)[C@@H]3CC=C4[C@@H](C=C(O)C(=O)C4(C)C)[C@]3(C)C(=O)C[C@@]12C
Potency [14]: 46.9 nM (active)
Potency [2]: 41.8 nM (active)
Potency [3]: 66.2 nM (active)
Potency [5]: 418 nM (active)
Potency [6]: 59 nM (active)
Potency [7]: 8.3 nM (active)
Potency [8]: 41.8 nM (active)
Potency [9]: 105 nM (active)
Potency [15]: 14.8 nM (active)
Potency [16]: 14.8 nM (active)
Potency [10]: 37.2 nM (active)
Potency [11]: 2090 nM (active)
Potency [13]: 20.9 nM (active)

CC[C@@H](C(N)=O)N1CCCC1=O
Potency [14]: inactive
Potency [2]: inactive
Potency [3]: inactive
Potency [4]: inactive
Potency [5]: inactive
Potency [6]: inactive
Potency [8]: inactive
Potency [9]: inactive
Potency [16]: inactive
Potency [10]: inactive
Potency [11]: inactive
Potency [12]: inactive

C[C@]12CC[C@H](O)CC1=CC[C@H]1[C@H]3CCC(=O)[C@@]3(C)CC[C@@H]12
Potency [14]: inactive
Potency [2]: 18700 nM (active)
Potency [3]: inactive
Potency [5]: 16600 nM (active)
Potency [8]: 14800 nM (active)
Potency [9]: inactive
Potency [15]: 418 nM (active)
Potency [13]: inactive

C=CCON=C(C[C@H]1O[C@@H]2O[C@]3(C)CC[C@@H]4[C@H](C)CC[C@@H]([C@H]1C)[C@@]24OO3)[C@H]1O[C@@H]2O[C@]3(C)CC[C@H]4[C@H](C)CC[C@@H]([C@@H]1C)[C@@]24OO3
Potency [2]: 118 nM (active)
Potency [3]: 20.9 nM (active)
Potency [4]: 132 nM (active)
Potency [7]: 148 nM (active)
Potency [8]: 418 nM (active)
Potency [9]: 372 nM (active)
Potency [16]: 469 nM (active)
Potency [10]: 418 nM (active)
Potency [11]: 469 nM (active)
Potency [12]: 209 nM (active)

c1cc2c(cc1[C@H]1OC[C@H]3[C@H]1CO[C@H]3c1ccc3c(c1)OCO3)OCO2
Potency [14]: inactive
Potency [2]: inactive
Potency [4]: inactive
Potency [5]: inactive
Potency [9]: inactive
Potency [16]: inactive
Potency [13]: inactive

C[C@]12Cc3cn[nH]c3C[C@@H]1CC[C@@H]1[C@H]2CC[C@@]2(C)[C@H]1CC[C@]2(C)O
Potency [5]: inactive
Potency [6]: inactive
Potency [15]: inactive
Potency [16]: inactive
Potency [10]: 14800 nM (active)
Potency [11]: inactive
Potency [12]: inactive
Potency [17]: 16600 nM (active)

CC(=O)OCC1=C(C(=O)O)N2C(=O)[C@@H](N)[C@@H]2SC1
Potency [14]: inactive
Potency [2]: 23500 nM (active)
Potency [3]: inactive
Potency [5]: 10500 nM (active)
Potency [8]: inactive
Potency [9]: inactive
Potency [11]: inactive
Potency [13]: 7430 nM (active)

O=C1CCC[C@@H]2[C@H]3CCCN4CCC[C@@H](CN12)[C@@H]34
Potency [5]: inactive
Potency [9]: inactive
Potency [15]: inactive
Potency [16]: inactive
Potency [11]: inactive
Potency [13]: inactive

C#CC1(O)CCC2C3CCC4=CC(=O)CCC4(C)C3CCC21C (centres undefined)
Potency [18]: inactive
Potency [2]: inactive
Potency [3]: inactive
Potency [5]: inactive
Potency [6]: inactive
Potency [8]: inactive
Potency [16]: inactive
Potency [11]: inactive
Potency [12]: inactive
Potency [13]: inactive
Potency [17]: 4180 nM (active)

CC(=CCCC1=CCC(C2=CC(=O)OC2O)OC1O)CCC1=C(C)CCCC1(C)C (centres undefined)
Potency [14]: inactive
Potency [18]: inactive
Potency [3]: inactive
Potency [5]: inactive
Potency [9]: inactive
Potency [15]: inactive
Potency [16]: inactive
Potency [11]: inactive
Potency [13]: inactive

Clc1ccccc1C(c1ccccc1)(c1ccccc1)n1cccn1
Potency [14]: inactive
Potency [5]: inactive
Potency [8]: inactive
Potency [9]: inactive
Potency [15]: inactive
Potency [16]: inactive
Potency [11]: inactive
Potency [13]: inactive

CC(=O)O[C@@]12CO[C@H]1C[C@H](O)[C@@]1(C)C(=O)[C@H](O)C3=C(C)[C@@H](O)C[C@@](O)([C@@H](OC(=O)c4ccccc4)[C@@H]21)C3(C)C
Potency [14]: 1050 nM (active)
Potency [18]: 3320 nM (active)
Potency [3]: 2640 nM (active)
Potency [6]: 1180 nM (active)
Potency [9]: 1050 nM (active)
Potency [16]: 1480 nM (active)

C#C[C@]1(O)C=C[C@@H]2[C@@H]3CCC4=CC(=O)CC[C@@H]4[C@H]3CC[C@@]21CC
Potency [14]: inactive
Potency [18]: inactive
Potency [3]: inactive
Potency [5]: inactive
Potency [9]: inactive
Potency [11]: inactive
Potency [12]: inactive
